From PubChem
Rows were chosen to be rich in hits. Some 1.5% of all compounds tested hit in one or more screens of this group.
GC-B act – GC-B (human) receptor activation | HEK293-GC-B cells, CNP EC30, cGMP TR-FRET; 0% at EC30 CNP, 100% saturating CNP | activation, % at 10 µM | hit rate 0.11% among 370,000 | AID 1920062;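 active = activation at 10 µM reaching about 35% in either raw or pattern-adjusted values, limit read from the data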
NadD block – inhibitors of Staphylococcus aureus NadD | purified NadD enzyme, colorimetric absorbance read-out | inhibition, % at 20 µM | hit rate 0.78% among 360,000; in the data active = inhibition above about 26%
NPR1 activator – GC-A (human) enzyme activation; HEK293 GC-A cells, cGMP TR-FRET, EC30 ANP; 0% at EC30 ANP, 100% saturating ANP; activation, % at 10 µM; hit rate 0.14% among 370,000; AID 1671463; in the data active = activation above about 40%
Target sequence (P16066 whole entry, looked up): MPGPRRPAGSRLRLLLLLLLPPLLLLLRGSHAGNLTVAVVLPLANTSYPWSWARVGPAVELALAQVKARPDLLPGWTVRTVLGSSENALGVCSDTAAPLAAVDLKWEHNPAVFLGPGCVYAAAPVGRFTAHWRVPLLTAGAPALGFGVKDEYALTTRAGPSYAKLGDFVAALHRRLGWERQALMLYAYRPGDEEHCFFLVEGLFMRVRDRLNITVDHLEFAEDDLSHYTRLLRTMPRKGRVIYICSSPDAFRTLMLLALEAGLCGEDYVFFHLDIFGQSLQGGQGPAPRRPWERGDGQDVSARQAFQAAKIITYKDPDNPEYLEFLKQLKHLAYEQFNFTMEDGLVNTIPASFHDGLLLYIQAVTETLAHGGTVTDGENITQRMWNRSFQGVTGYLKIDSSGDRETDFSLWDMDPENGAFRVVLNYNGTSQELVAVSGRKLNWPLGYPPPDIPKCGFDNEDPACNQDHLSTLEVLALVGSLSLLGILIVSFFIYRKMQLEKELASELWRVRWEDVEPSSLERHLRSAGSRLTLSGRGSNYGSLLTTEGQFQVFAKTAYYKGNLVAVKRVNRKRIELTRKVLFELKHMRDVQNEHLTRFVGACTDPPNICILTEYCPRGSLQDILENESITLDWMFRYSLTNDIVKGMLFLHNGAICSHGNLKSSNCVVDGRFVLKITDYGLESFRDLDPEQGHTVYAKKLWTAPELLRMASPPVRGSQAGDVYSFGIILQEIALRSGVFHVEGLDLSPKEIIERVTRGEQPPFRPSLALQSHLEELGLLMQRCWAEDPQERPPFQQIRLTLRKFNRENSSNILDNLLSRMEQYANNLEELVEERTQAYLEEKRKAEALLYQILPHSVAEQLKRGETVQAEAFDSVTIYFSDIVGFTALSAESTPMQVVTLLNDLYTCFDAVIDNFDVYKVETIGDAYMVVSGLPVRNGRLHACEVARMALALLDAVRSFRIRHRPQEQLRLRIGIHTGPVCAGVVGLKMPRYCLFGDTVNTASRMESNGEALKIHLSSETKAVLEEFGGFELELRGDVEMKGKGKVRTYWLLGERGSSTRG
Neddyl block – blocks human cullin neddylation | TR-FRET cullin neddylation, biochemical | inhibition, % at 25 µM | hit rate 0.58% among 360,000 | AID 651699; in the data active = inhibition above about 36%
Large screens that a line does not name were inactive.

CCn1c(SCC(=O)Nc2oc(-c3ccccc3)c(-c3ccccc3)c2C#N)nnc1-c1cc(OC)cc(OC)c1	NadD block 51
COC(=O)C1=C(C)N(Cc2ccccc2C(F)(F)F)C(=NCc2ccccc2)NC1c1cccc(F)c1 (configuration not stated)	none (no result: NadD block, Neddyl block)
COC(=O)C1=C(C)N(Cc2cccc(C(F)(F)F)c2)C(=NCC2CC2)NC1c1cccc(Cl)c1 (configuration not stated)	none (no result: NadD block, Neddyl block)
COC(=O)C1=C(C)N(CC(C)C)C(=S)NC1c1ccc(Cl)cc1 (configuration not stated)	none (no result: NadD block, Neddyl block)
CN1Cc2nnn(Cc3ccccc3)c2-c2ccccc2S1(=O)=O	none (no result: NadD block, Neddyl block)
CCc1nnc(NS(=O)(=O)c2ccc(NC(=S)NC(=O)/C=C/c3ccc(C(C)C)cc3)cc2)s1	NadD block 69 (no result: GC-B act, NPR1 activator)
COC(=O)[C@]12C[C@H](CC(=O)N3CCSCC3)C(=O)N(CCC3=CCCCC3)C1=C[C@H](C1CCCC1)O[C@@H]2C	none (no result: NadD block, Neddyl block)
C[C@@H](NC(=O)/C(C#N)=C/c1ccc(O)c(O)c1)c1ccccc1	none
O=C(O)COc1ccccc1C(Nc1ccccn1)c1cc(Cl)c2cccnc2c1O (configuration not stated)	NadD block 38
COc1ccc2[nH]c(C(=O)O)c(NS(=O)(=O)c3ccc(C)cc3C)c2c1	Neddyl block 48
Cc1ccc2[nH]c(O)c(N=Nc3ccccc3[N+](=O)[O-])c2c1	none
O=C(Oc1oc(-c2ccco2)nc1C=Nc1ccc(Cl)cc1)c1ccco1	NPR1 activator 44
O=C(NC1CCC1)c1ccc(C#CC2CC2)c[n+]1[O-]	none (no result: NadD block, Neddyl block)
O=C1ON=C(c2ccccc2)/C1=C\c1ccco1	GC-B act 42
O=C(O)CCc1ccc(-c2ccc(Br)cc2)o1	NPR1 activator 44
Oc1ccc(C2N=C(c3ccccc3)NC(c3ccccc3)=N2)cc1	GC-B act 34
Cc1cccc2c(N=NC(=O)c3ccc(NS(=O)(=O)c4cccs4)cc3)c(O)[nH]c12	NadD block 61
N=C1/C(=C\c2ccc(OC(=O)c3ccc(F)cc3)cc2)C(=O)N=C2SC(N3CCCC3)=NN12	NadD block 51
O=C(O)c1cccc(NC(=O)c2ccc(COc3ccc(Cl)cc3)cc2)c1	none
O=C(CN1C(=O)/C(=C/c2cccc(Br)c2)SC1=S)NC1=NCCS1	NadD block 34
Cc1ccc(/C=C2\SC(=S)N(CCC(=O)NNC(=O)c3cccc(O)c3)C2=O)cc1	none
C[C@@H]1CC=C[C@H]2[C@H]1C(=O)N(Cc1ccccc1)[C@H]2c1ccc(-c2ccc(N(C)C)cc2)cc1F	none
Cc1ccccc1Nc1n[nH]c(=S)s1	none
CCc1ccc(C2NC(=S)NC3=C2C(=O)CC(C)(C)C3)cc1 (configuration not stated)	none
Cc1cc(C)c(C)c(S(=O)(=O)N2CCC(C(=O)NNC(=O)c3ccccc3O)CC2)c1C	Neddyl block 52
O=C(N=Nc1c(O)[nH]c2ccc(F)cc12)c1ccc(NS(=O)(=O)c2cccs2)cc1	NadD block 39
COC(=O)C1=C(C)N(Cc2cccc(C(F)(F)F)c2)C(=NCc2cc(OC)c(OC)c(OC)c2)NC1c1cccc(F)c1 (configuration not stated)	none (no result: NadD block, Neddyl block)
Cc1cc(S(=O)(=O)c2ccc([N+](=O)[O-])cn2)ccc1Br	GC-B act 37
COc1ccc(-c2n[nH]c(C(F)(F)F)c2-c2cc3ccccc3o2)c(O)c1	Neddyl block 43
CC1CCN(Cc2c(C(=O)N/N=C/c3cc(Br)ccc3O)nnn2-c2nonc2N)CC1	NadD block 33
Cc1ccnc(Nc2nc(-c3c(C)nc4sccn34)cs2)c1	GC-B act 37
CCOC(=O)[C@]12CCCC3=C1N(CCC3)C(=O)[C@@H](CC(=O)NCCC(C)C)C2	none (no result: NadD block, Neddyl block)
CCCOc1ccc(F)cc1-c1cc(C(=O)Nc2ccc(OC)cc2OC)[nH]n1	none
OCc1ccccc1CNCc1ccccc1	none
O=C(O)COc1ccccc1C(Nc1cccnc1)c1cc(Cl)c2cccnc2c1O (configuration not stated)	NadD block 37 (no result: GC-B act, NPR1 activator)
COC(=O)[C@]12C[C@H](CC(=O)N3CCN(C(=O)c4ccco4)CC3)C(=O)N(Cc3ccc(Cl)cc3Cl)C1=C[C@H](C1CCCC1)O[C@@H]2C	none (no result: NadD block, Neddyl block)
Cc1ccc(C(=O)Nc2nc(-c3ccco3)c(-c3ccco3)s2)o1	NadD block 31
CCc1cc(C(=O)N=Nc2c(O)[nH]c3c(Br)cc(Br)cc23)c2ccccc2n1	NadD block 54
COc1cc(/C=C/C=C2/CC/C(=C/C=C/c3ccc(O)c(OC)c3)C2=O)ccc1O	NadD block 70
Cc1cc(/C=N/NC(=O)c2cccs2)c(C)n1-c1ccccc1	Neddyl block 40
Cc1ccc(S(=O)(=O)Nc2nc3ccccc3nc2NCC2CCCO2)c(C)c1 (configuration not stated)	Neddyl block 47
Cc1ccc(S(=O)(=O)c2nnn3c2nc(NC2CCN(Cc4ccccc4)CC2)c2ccccc23)cc1C	NadD block 38 (no result: GC-B act, NPR1 activator)
CCCOc1ccc(Cc2nn3c(=O)/c(=C/c4ccco4)sc3nc2=O)cc1	none
CCCCc1c(-c2ccccc2OC)ncn1Cc1ccccc1C	none (no result: NadD block, Neddyl block)
O=C(O)CCc1ccc(-c2ccc(Cl)cc2)o1	NPR1 activator 45
CSc1ccc(/C=N/NC(=O)c2ccc(C)c(C)c2)cc1	none
CCCC(=O)OC[C@H]1CN([C@H](C)c2ccccc2)S(=O)(=O)c2c(F)cccc2O1	none (no result: NadD block, Neddyl block)
CSc1nc(N(CCO)CCO)c2sc3nc(-c4ccco4)c4c(c3c2n1)CCC4	NadD block 80
Cc1ccc(C)c(OCc2nnc(N)s2)c1	none
C#CCOCCOCCOCCNc1nc(N2CCN(C(=O)CCCCCCCCCCNC(=O)[C@H]([C@@H](C)CC)n3cc(CCCCCN)nn3)CC2)nc(N2CCN(C(=O)CCCCCCCCCCNC(=O)[C@@H]([C@H](C)O)n3cc(C)nn3)CC2)n1	NadD block 33 (no result: GC-B act, NPR1 activator)
CC(C)(C)c1ccc(-c2nnc(SCc3ccccc3)n2Cc2ccco2)cc1	none (no result: NadD block, Neddyl block)
Cc1cc(Nc2ccc(OC(F)F)cc2)cc(=O)n1-c1ccc(OC(F)F)cc1	none (no result: NadD block, Neddyl block)
O=C(CCN1C(=O)/C(=C/C=C/c2ccccc2)SC1=S)Nc1nccs1	NadD block 41
Cc1coc2c1C(=O)C(=O)c1c-2ccc2c1CCCC2(C)C	NadD block 33
CCCCc1c(-c2ccccc2OC)ncn1C1CCCCC1	none (no result: NadD block, Neddyl block)
CN(C)[C@H]1CCN(c2cccc3c2S(=O)(=O)N2CC[C@@H](C2)O3)C1	none (no result: NadD block, Neddyl block)
COc1ccc(-n2c(SCC(=O)Nc3ccc(Oc4ccccc4)cc3)nnc2-c2ccc(C)cc2)cc1	none (no result: NadD block, Neddyl block)
Nc1nonc1-n1nnc(C(=O)N/N=C/c2ccc(OCc3cccc(Cl)c3)cc2)c1CN1CCCCC1	none
O=C1c2ccccc2C(=O)c2c(NCCCN(CCO)CCO)cccc21	none
COc1ccc(-c2cc(C(=O)N(C)CC(=O)Nc3ccccc3C(F)(F)F)c3ccccc3n2)cc1OC	none
CC(C)(C)C(=O)Cn1ncc(N2CCOCC2)c(Cl)c1=O	none
CCOC(=O)c1c(-c2ccc(C)o2)csc1NC(=S)NC(=O)c1ccccc1Br	GC-B act 37
